Data: PubChem BioAssay (NCI)
Compounds without any hit were thinned out: in the full panel of roughly 83,000, 20% have a hit.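 Testing used 96-well plates and a 48-hour single-concentration exposure. Example: -40 means 40% of the starting cells died.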 The source made the active and inactive calls. The calls were made as follows: active = growth percent below 10; inactive = the rest.

Assays:
Experiment in all cases: NCI-60 one-dose screen, 48 h (100 = growth as untreated, 0 = no growth, -100 = all killed)
[1] = system: DU-145 prostate; settings: 10 µM unless noted
[2] = system: MALME-3M melanoma; settings: 10 µM unless noted
[3] = system: MDA-MB-231 breast; settings: 10 µM unless noted
[4] = system: RXF 393 renal; settings: 10 µM unless noted
[5] = system: SF-268 CNS; settings: 10 µM unless noted
[6] = system: SF-295 CNS; settings: 10 µM unless noted
[7] = system: SF-539 CNS; settings: 10 µM unless noted
[8] = system: UACC-257 melanoma; settings: 10 µM unless noted
[9] = system: M14 melanoma; settings: 10 µM unless noted
[10] = system: HCT-15 colon; settings: 10 µM unless noted
[11] = system: HT29 colon; settings: 10 µM unless noted
[12] = system: SNB-75 CNS; settings: 10 µM unless noted
[13] = system: SNB-19 CNS; settings: 10 µM unless noted
[14] = system: U251 CNS; settings: 10 µM unless noted
[15] = system: PC-3 prostate; settings: 10 µM unless noted
[16] = system: UACC-62 melanoma; settings: 10 µM unless noted
[17] = system: LOX IMVI melanoma; settings: 10 µM
[18] = system: SK-MEL-28 melanoma; settings: 10 µM unless noted

Measured: growth

C[C@H]1CN(C(=O)c2ccc3c(NNC(=O)c4ccncn4)nc4cc(F)c(F)cc4n23)CCN1
inactive: [1] 41.3% | [2] 33.6% | [3] 45.7% | [4] 52.9% | [5] 27.4% | [6] 12.4% | [8] 22.3% | [10] 28.4% | [11] 36.6% | [12] 65.3% | [13] 30.1% | [14] 15.5% | [15] 38.7% | [17] 12.4% | [18] 31.1%
active: [7] 8.55% | [9] -24.8% | [16] 6.69%

COc1cccc(/C=C/C(=O)c2ccc(OC)c(S(N)(=O)=O)c2)c1
inactive: [1] 31.8% | [2] 71.2% | [3] 49.4% | [4] 41.7% | [5] 39.5% | [6] 34.6% | [8] 65.8% | [9] 41.2% | [12] 20.6% | [13] 27% | [15] 48% | [16] 52.6% | [18] 60.8%
active: [7] -11.6% | [10] -7.46% | [11] 4.06% | [14] -31.2% | [17] -69.9%

O=C(NNc1nc2cc(F)ccc2n2c(C(=O)N3CCN(C4CC4)CC3)ccc12)c1ncccn1
inactive: [1] 47.8% | [2] 33.2% | [3] 43.6% | [4] 64.8% | [5] 29.9% | [7] 12.9% | [8] 19.7% | [10] 10.5% | [11] 39% | [12] 73.3% | [13] 30.7% | [14] 16.8% | [15] 49% | [17] 13.7% | [18] 30.8%
active: [6] -33.9% | [9] -33% | [16] 9.28%

COc1cc(OC)cc(-c2cc3ccc(N(C)C)cc3c(=O)[nH]2)c1
active: [7] -1.21% | [14] 7.67%
inactive: [1] 21.5% | [2] 59.3% | [3] 33.1% | [4] 80.5% | [5] 36.3% | [6] 16.2% | [8] 75.7% | [9] 10.7% | [10] 18.9% | [11] 12.4% | [12] 57.3% | [13] 35.5% | [15] 35.7% | [16] 51.8% | [17] 23% | [18] 61.3%

COc1ccc(C2=NN(c3ccccc3)C(c3ccc(OCc4ccccc4)c(OC)c3)C2)cc1OC (stereo not given)
inactive: [1] 113% | [2] 99.1% | [3] 101% | [4] 86.2% | [5] 90% | [6] 91.3% | [7] 98.7% | [8] 90.9% | [9] 91.2% | [10] 93.8% | [11] 86.6% | [12] 97.3% | [13] 98.9% | [14] 108% | [15] 92.7% | [16] 85.1% | [18] 104%

COc1ccc(-c2nnc3ccc(N/N=C/c4ccc(O)cc4)nn23)cc1
active: [17] -54.8%
inactive: [1] 51.9% | [2] 64.2% | [3] 60.6% | [4] 42.7% | [5] 35.8% | [6] 43.6% | [7] 36.4% | [8] 82.3% | [9] 56.4% | [10] 26.7% | [11] 87.4% | [12] 53.6% | [13] 67.5% | [14] 67.6% | [15] 40.5% | [16] 58.8% | [18] 69.1%

Cc1ccc(-c2nnc3ccc(N/N=C/c4ccccc4)nn23)cc1
inactive: [1] 75.9% | [2] 95.6% | [3] 80.1% | [4] 94.3% | [5] 57.8% | [6] 52.3% | [7] 80.8% | [8] 103% | [9] 67.3% | [10] 69.2% | [11] 118% | [13] 86.6% | [14] 75.1% | [15] 89.3% | [16] 98.4% | [17] 47.5% | [18] 95.7%
active: [12] -17%

Cc1cc(C)n(-c2ccc3nnc(-c4ccccc4)n3n2)n1
inactive: [1] 92.2% | [2] 108% | [3] 117% | [4] 90.6% | [5] 89.6% | [6] 103% | [7] 102% | [8] 135% | [9] 129% | [10] 86.4% | [11] 115% | [12] 94.4% | [13] 98.3% | [14] 102% | [15] 104% | [16] 99.9% | [17] 77.3% | [18] 122%

C/C(=N\Nc1ccc(S(N)(=O)=O)cc1)c1ccc(N=Nc2c(Nc3ccccc3)[nH][nH]c2=O)cc1
active: [2] -65.9% | [3] -31.3% | [4] -24.1% | [5] 9.33% | [6] 5.12% | [7] -77.4% | [8] 5.63% | [9] -62.5% | [11] 4.54% | [13] -5.15% | [14] -46.7% | [16] -40.7% | [17] -41.2% | [18] -54.1%
inactive: [1] 13.8% | [10] 36.7% | [12] 21% | [15] 20%

COc1ccc(C(=O)/C=C/c2ccccc2Br)cc1S(N)(=O)=O
active: [1] -31.7% | [3] -20.8% | [4] -70% | [6] -76.6% | [7] -74.9% | [9] -11.7% | [10] -91.5% | [11] -17.2% | [13] 1.44% | [14] -95.6% | [17] -89.9% | [18] -27.7%
inactive: [2] 62.3% | [5] 14.2% | [8] 15.5% | [12] 34.1% | [15] 21% | [16] 34.4%

O=C(NNc1nc2cc(F)ccc2n2c(CN3CCCCC3)ccc12)c1cnccn1
inactive: [2] 22.6%
active: [1] -43.7% | [3] -31.1% | [4] -83.3% | [5] -20.9% | [6] -92% | [7] -66% | [8] -81.1% | [9] -86.5% | [10] -52.4% | [11] 8.19% | [12] -9.76% | [13] -8.81% | [14] -84.8% | [15] -18.3% | [16] -35.2% | [18] -57.4%

COc1ccc(C(=O)/C=C/c2ccc3ccccc3c2)cc1S(N)(=O)=O
active: [1] -9.03% | [3] 6.01% | [4] -60.2% | [6] -80.5% | [7] -87.9% | [8] -48.4% | [9] -78.5% | [10] -87.1% | [11] -26.5% | [12] -15.5% | [13] -49.6% | [14] -96.3% | [15] -11.9% | [17] -89.1% | [18] -41.5%
inactive: [2] 18.1% | [5] 12.8%

NS(=O)(=O)c1ccc(-n2cc(-c3cccc(NC(=O)c4ccc(Cl)c(C(F)(F)F)c4)c3)nn2)cc1
inactive: [1] 18.3% | [2] 39.9% | [5] 29.4% | [8] 39.1% | [9] 16.2% | [10] 41.6% | [13] 32.3% | [15] 17.7% | [16] 35%
active: [3] -5.26% | [6] 7.53% | [7] -38.8% | [11] 9.41% | [12] 5.75% | [14] -54.8% | [18] -14.5%

COc1ccc(C(=O)/C=C/c2cccc(Cl)c2)cc1S(N)(=O)=O
inactive: [2] 27.6% | [12] 29.5% | [15] 31.7%
active: [1] -40.6% | [3] -4.13% | [4] -65.8% | [5] 7.86% | [6] -88.8% | [7] -80.6% | [8] -29.6% | [9] -10.5% | [10] -89.9% | [11] 0.678% | [13] 0.182% | [14] -97.1% | [16] -3.37% | [17] -87.4% | [18] -25.7%

CC(=O)NNc1ccc2nnc(-c3ccccc3)n2n1
inactive: [1] 103% | [2] 98.5% | [3] 106% | [4] 101% | [5] 95% | [6] 104% | [7] 103% | [8] 109% | [9] 98.8% | [10] 103% | [11] 129% | [12] 90.3% | [13] 97.3% | [14] 101% | [15] 107% | [16] 98.6% | [17] 99.3% | [18] 107%

N#Cc1c(NCc2ccccc2)n[nH]c1Nc1ccccc1
inactive: [1] 92.7% | [2] 21.9% | [3] 66.3% | [4] 60.7% | [5] 54.8% | [6] 49.5% | [7] 75.9% | [8] 50.9% | [9] 41.1% | [10] 42.4% | [11] 84.3% | [12] 57.4% | [14] 45.9% | [15] 40.1% | [16] 64.9% | [17] 58.4% | [18] 79.1%

Cc1cnc(C(=O)NNc2nc3cc(F)ccc3n3c(C(=O)N4CC5CC(C4)N5)ccc23)cn1
inactive: [1] 48.8% | [2] 43% | [3] 43.7% | [4] 60.4% | [5] 33.9% | [6] 11% | [8] 25.5% | [10] 32.4% | [11] 41.5% | [12] 71.6% | [13] 35.2% | [14] 22.9% | [15] 47.2% | [17] 16% | [18] 30.3%
active: [7] 8.21% | [9] -22.8% | [16] 2.81%
